MITF primary – human MITF inhibition, primary screen; O75030; AlphaScreen MITF homodimerization, bead proximity signal; inhibition, % at 2.6 µM; 650,000 compounds, 0.91% hits; AID 1259374; in the data active = inhibition above about 50%
TEAD-YAP inh – TEAD-YAP interaction inhibition; inhibition, % at 9.12 µM; 640,000 compounds, 1.4% hits; HEK-TIYL cells, TEAD-Gal4/YAP UAS-luciferase luminescence; in the data active = inhibition above about 32%
FBW7 act – human FBW7 E3 ligase activation, primary screen | AlphaScreen FBW7–phospho-cyclin E peptide binding, activator screen | normalized activity (activation), % at 26.1 µM | 650,000 compounds, 0.13% hits; in the data active = normalized activity above about 1.9%;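 also: purified mutant Fbw7 with reduced substrate affinity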
GPR151 activ – human GPR151 activation | activation, % at 11.2 µM | PathHunter beta-arrestin GPR151 cells, luminescence | 650,000 compounds, 1% hits; in the data active = activation above about 4.9%
Target sequence (Q8TDV0 whole entry, looked up): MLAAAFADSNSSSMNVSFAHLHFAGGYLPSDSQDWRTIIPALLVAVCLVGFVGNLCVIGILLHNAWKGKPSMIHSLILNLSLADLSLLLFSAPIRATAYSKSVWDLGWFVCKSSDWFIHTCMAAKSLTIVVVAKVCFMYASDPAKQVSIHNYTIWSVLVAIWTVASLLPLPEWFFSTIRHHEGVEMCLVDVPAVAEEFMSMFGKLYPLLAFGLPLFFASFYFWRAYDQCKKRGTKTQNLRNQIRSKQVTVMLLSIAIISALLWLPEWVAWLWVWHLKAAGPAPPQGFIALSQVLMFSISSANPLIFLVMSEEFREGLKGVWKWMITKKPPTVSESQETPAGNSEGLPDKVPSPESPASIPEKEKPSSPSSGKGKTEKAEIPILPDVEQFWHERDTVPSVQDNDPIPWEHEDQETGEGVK
Large screens that a line does not name were inactive. Only some compounds are listed: those with a hit (about 3.5% of all), similar ones and a draw of the others.

COc1ccc(O)c(/C=N/NC(=S)Nc2cccc(C(=O)O)c2)c1	MITF primary 104
Cc1ccccc1NC(=O)c1cccc2c1C(=O)c1ccccc1-2	TEAD-YAP inh 53
Oc1c(CN2CCCCC2)ccc2cccnc12	MITF primary 105, TEAD-YAP inh 46
C=Cc1ccc(COc2ccc3c(C)c(CCCCCC)c(=O)oc3c2)cc1	none
COCCCNC(=O)c1ccc2c(c1)nc(C)n2-c1cc(C)ccc1OC	TEAD-YAP inh 55.6
COc1ccc(-c2cc(C(F)(F)F)n3nc(C(=O)N4CCN(c5cccc(Cl)c5)CC4)cc3n2)cc1	none
Oc1ccc(CCNc2nc(Nc3ccccc3)nc3c2ncn3-c2ccsc2)cc1	TEAD-YAP inh 38
COc1ccc(Cc2cnc(NC(=O)/C=C/c3ccccc3)s2)cc1	TEAD-YAP inh 56.1
CCCN1CCc2nc(NC(=O)c3sc4ccccc4c3Cl)sc2C1	TEAD-YAP inh 34
CCOC(=O)c1c(N)sc(C(=O)Nc2ccccc2C(F)(F)F)c1C	none
Cc1sc2ncnc(SCc3cc([N+](=O)[O-])cc4c3OCOC4)c2c1C	none
COc1cc(C#N)ccc1OCC(=O)NC(C)c1ccc(F)cc1 (configuration not stated)	none
COc1ccc(-n2c(/C=C/N(C)C)c([N+](=O)[O-])c3ccc(O)c(COC(C)=O)c32)cc1	none
O=C1c2ccccc2C(=O)c2cc(S(=O)(=O)O)c(O)cc21	MITF primary 64.5
Cc1ccc(NC(=O)CN(C)S(=O)(=O)c2ccc(Br)cc2)cc1C	none
CC(C)(C)c1ccc(OCC(=O)c2ccc(O)cc2O)cc1	TEAD-YAP inh 96.0
COc1ccc(-c2cc3ccc(O)cc3oc2=O)cc1OC	none
Cc1c(Nc2ccc(/C=C3\C(=O)Nc4ccccc43)cc2)c(=O)n(-c2ccccc2)n1C	TEAD-YAP inh 54
N#Cc1ccsc1NC(=O)/C=C/c1ccccc1Cl	TEAD-YAP inh 64
COc1cc(NS(=O)(=O)c2ccc(-c3cc(C)no3)cc2)cc(OC)c1OC	TEAD-YAP inh 61
CCOC(=O)c1cnc2c(OC)cccc2c1NCCc1ccc(OC)c(OC)c1	none
O=C(Nc1ccc(Cl)cc1)c1cc2c3c(c1)C1C=CCC1CN3CC1CC=CC21 (configuration not stated)	none
Cn1cc(C(=O)N2CCN(c3ccccc3Cl)CC2)c2ccccc2c1=O	TEAD-YAP inh 43
Cn1cc(-c2ccc3cnc(Nc4ccc(C(=O)N5CCOCC5)cc4)nc3c2)cn1	TEAD-YAP inh 70.6
COc1ccc(N2Cc3ccc(C(=O)NN)cc3C2)cc1	none
CCCNc1nc(NCCN2CCOCC2)nc2c1ncn2-c1ccsc1	TEAD-YAP inh 34
Oc1ccc(CCNc2nc(NCCN3CCOCC3)nc3c2ncn3-c2ccccc2)cc1	TEAD-YAP inh 37
C=CCN1/C(=C/c2cc[n+](C)cc2)Sc2ccccc21	TEAD-YAP inh 87
CCOc1cc([N+](=O)[O-])cc(/C=N/NC(=O)COc2cccc(C)c2C)c1O	MITF primary 66.0
CCNc1ncc(C)c(NCCCN2CCCC2=O)n1	none
O=C1CCCN1CCCNc1nc(NCCCN2CCCC2=O)c2ncn(-c3ccsc3)c2n1	TEAD-YAP inh 39
CCOc1ccc(N(CCC#N)S(=O)(=O)c2ccc(Cl)cc2)cc1	none
CC(=O)Nc1cccc(Nc2nc3ccccc3nc2NS(=O)(=O)c2ccc(Cl)cc2)c1	none
COc1cc(Nc2nc(NCc3nc4ccccc4[nH]3)c3ncn(-c4ccccc4)c3n2)cc(OC)c1OC	TEAD-YAP inh 62
Cc1ccc(S(=O)(=O)Nc2ccccc2C(=O)Nc2nc(-c3cccs3)cs2)cc1	none
Cc1cc(C)c(S(=O)(=O)N2CC(=O)Nc3ccccc32)c(C)c1	TEAD-YAP inh 55.1
O=C(Nc1cccc(O)c1)c1ccc([N+](=O)[O-])cc1Cl	TEAD-YAP inh 72.8
Oc1c(CN2CCOCC2)ccc2ccccc12	none
CC(C)(C)c1ccc(/C=C2\C(=O)Nc3ccccc32)cc1	none
